Results on 24 molecules are retold here after PubChem BioAssay.

In general, inhibition refers to the change of the read-out against control, counted positive when it falls.

Unmarked numbers belong to inactive results. For part of these data: Measured potencies and affinities stand elsewhere. The source made the active and inactive calls. Unless noted, the rule behind the calls is not given here.

A short description of test [1]: antimalarial activity against Dd2 strain (AID 2302;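 active = growth inhibition above 50% at the single 2 µM test dose, taken to imply half-maximal potency below 2 µM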;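 note: 0% = DMSO untreated growth and 100% = chloroquine plus artemisinin killed control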). Conditions: P. falciparum Dd2 in RBCs, LDH growth readout, 72 h; at 2 µM; active compounds read high.
The target in test [2] is L-lactate dehydrogenase (Plasmodium falciparum (isolate CDC / Honduras)) (UniProt Q27743). In words: PfLDH activity inhibition – cell lysate, 3D7 strain, counter-screen for P. falciparum growth inhibition project (AID 2304).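 Note: 0% = vehicle and 100% = reference inhibitor.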 The settings on record: P. falciparum 3D7 crude extract, LDH APAD/NBT absorbance; at 2 µM; active compounds read high. A general note: A counterscreen serves to expose hits that act by an unwanted route or on another target.
Chain of L-lactate dehydrogenase (Plasmodium falciparum (isolate CDC / Honduras)) (Q27743 whole entry, looked up): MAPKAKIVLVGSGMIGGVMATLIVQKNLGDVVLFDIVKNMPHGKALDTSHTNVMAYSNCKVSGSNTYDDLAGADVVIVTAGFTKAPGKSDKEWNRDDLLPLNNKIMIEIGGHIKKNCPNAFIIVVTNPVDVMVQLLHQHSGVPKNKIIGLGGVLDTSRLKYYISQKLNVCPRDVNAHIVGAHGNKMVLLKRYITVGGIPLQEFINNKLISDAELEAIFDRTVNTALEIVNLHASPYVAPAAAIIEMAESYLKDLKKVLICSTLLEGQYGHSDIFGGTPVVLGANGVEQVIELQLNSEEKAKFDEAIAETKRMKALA

Test [3] is described as follows: inhibition of 3D7 malaria parasite growth – strain 3D7 (AID 2306).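 Note: 0% = DMSO wells and 100% = chloroquine plus artemisinin control wells.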 Conditions: P. falciparum 3D7 erythrocytic growth, LDH absorbance, 72 h; at 2 µM; active compounds read high.
In test [4] the target is Calcium-dependent protein kinase 1 (Plasmodium falciparum (isolate 3D7)) (UniProt P62344). The experiment in a line: PfCDPK1 kinase inhibitors, biochemical, TCAMS library (AID 1159585; cut-off not given, nearly all actives have IC50 up to about 0.98 µM;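 note: inhibitors leave more ATP so luminescence rises with inhibition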). The settings on record: recombinant PfCDPK1, Kinase-Glo ATP depletion luminescence. (Kinase-Glo measures the ATP left after a reaction by luminescence.)
Chain of Calcium-dependent protein kinase 1 (Plasmodium falciparum (isolate 3D7)) (P62344 whole entry, looked up): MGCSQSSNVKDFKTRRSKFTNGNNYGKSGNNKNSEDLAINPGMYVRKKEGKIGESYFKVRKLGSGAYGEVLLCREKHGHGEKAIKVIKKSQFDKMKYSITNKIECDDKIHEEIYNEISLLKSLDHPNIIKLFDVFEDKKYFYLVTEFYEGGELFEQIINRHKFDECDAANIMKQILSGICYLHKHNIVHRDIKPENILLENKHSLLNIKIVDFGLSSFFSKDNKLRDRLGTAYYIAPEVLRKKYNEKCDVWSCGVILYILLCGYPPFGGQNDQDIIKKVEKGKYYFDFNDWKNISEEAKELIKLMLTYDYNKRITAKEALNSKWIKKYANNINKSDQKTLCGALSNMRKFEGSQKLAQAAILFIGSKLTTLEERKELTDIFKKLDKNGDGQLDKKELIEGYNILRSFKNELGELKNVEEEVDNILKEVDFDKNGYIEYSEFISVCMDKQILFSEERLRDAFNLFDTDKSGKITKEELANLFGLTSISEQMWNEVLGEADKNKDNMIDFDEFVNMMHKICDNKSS
In test [5] the target is Plasmodium falciparum protein kinase 6 (PK6, PF3D7_1337100) (UniProt Q8IDW1). In words: PfPK6 kinase inhibitors, biochemical, TCAMS library (AID 1159586). The settings on record: recombinant PfPK6, Kinase-Glo ATP depletion luminescence.
Chain of Plasmodium falciparum protein kinase 6 (PK6, PF3D7_1337100) (Q8IDW1 1-305): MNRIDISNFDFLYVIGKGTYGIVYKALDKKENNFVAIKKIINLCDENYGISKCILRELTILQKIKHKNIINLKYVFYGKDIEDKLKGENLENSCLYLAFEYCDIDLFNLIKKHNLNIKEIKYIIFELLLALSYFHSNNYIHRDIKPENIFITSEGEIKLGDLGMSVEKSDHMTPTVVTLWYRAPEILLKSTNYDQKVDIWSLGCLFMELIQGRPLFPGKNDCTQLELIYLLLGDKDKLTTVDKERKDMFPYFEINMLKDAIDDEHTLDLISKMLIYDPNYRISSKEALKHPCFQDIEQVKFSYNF
Test [6] addresses Protein kinase 7 (PK7), Plasmodium falciparum 3D7 (PF3D7_0213400) (UniProt Q7YTF7). The experiment in a line: inhibition of Plasmodium PK7 catalytic activity – biochemical, TCAMS antimalarial set, Kinase-Glo luminescence (AID 1159587). The settings on record: recombinant PfPK7, Kinase-Glo ATP depletion luminescence.
Test [7] deals with Calcium-dependent protein kinase 4 (Plasmodium falciparum (isolate 3D7)) (UniProt Q8IBS5). In words: PfCDPK4 kinase inhibitors, biochemical, TCAMS library (AID 1159588; cut-off not given, nearly all actives have IC50 up to about 0.91 µM). The settings on record: recombinant PfCDPK4, Kinase-Glo ATP depletion luminescence.
Chain of Calcium-dependent protein kinase 4 (Plasmodium falciparum (isolate 3D7)) (Q8IBS5 whole entry, looked up): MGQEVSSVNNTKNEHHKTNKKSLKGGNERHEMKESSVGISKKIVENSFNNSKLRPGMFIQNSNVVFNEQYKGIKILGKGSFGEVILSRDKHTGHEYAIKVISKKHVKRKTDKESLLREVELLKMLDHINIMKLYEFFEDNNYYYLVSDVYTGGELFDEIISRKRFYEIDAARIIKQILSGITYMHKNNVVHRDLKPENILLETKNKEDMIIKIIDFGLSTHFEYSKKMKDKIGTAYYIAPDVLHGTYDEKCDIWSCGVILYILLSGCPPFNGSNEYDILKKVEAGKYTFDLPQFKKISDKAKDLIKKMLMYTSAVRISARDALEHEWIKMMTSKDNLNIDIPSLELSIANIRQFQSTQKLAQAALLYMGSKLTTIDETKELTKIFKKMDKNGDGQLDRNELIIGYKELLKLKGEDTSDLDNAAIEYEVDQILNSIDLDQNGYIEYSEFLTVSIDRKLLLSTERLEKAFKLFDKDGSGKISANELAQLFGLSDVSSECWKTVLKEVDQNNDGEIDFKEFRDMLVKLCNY

Chain of Protein kinase 7 (PK7), Plasmodium falciparum 3D7 (PF3D7_0213400) (Q7YTF7 1-343): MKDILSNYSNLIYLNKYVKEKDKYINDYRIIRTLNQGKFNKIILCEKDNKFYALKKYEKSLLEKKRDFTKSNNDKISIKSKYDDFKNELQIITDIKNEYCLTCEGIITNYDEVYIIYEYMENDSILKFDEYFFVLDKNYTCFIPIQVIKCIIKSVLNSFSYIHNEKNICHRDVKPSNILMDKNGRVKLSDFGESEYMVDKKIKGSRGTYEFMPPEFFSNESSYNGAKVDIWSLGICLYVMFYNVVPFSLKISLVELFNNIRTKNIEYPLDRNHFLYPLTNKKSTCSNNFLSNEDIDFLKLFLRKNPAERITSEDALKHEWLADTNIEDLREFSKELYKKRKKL

On to `CCC(C(C)C)n1ccc2c3c(N)nc(N)nc3ccc21` (stereo not drawn), for which the growth inhibition in test [1] and in test [3] was 95% (active) each time. Besides, in test [2], the inhibition was 3%. Moreover, the outcome in test [4], in test [5], in test [6] and in test [7] was inactive.
Regarding `CCC(=C(CC)c1ccc(O)c(CNC2CCCCC2)c1)c1ccc(O)c(CNC2CCCCC2)c1`, the growth inhibition in test [1] and in test [3] was 100% (active) in each case. In addition, the inhibition in test [2] was -1%. Moreover, the outcome in test [4], in test [5], in test [6] and in test [7] was inactive.
For the molecule `NC(N)=NC(=O)Nc1cc(F)c(Cl)c(Cl)c1`, the growth inhibition in test [1] and in test [3] was 101% (active) each time. Also, the inhibition in test [2] was 2%. Also, the outcome in test [4], in test [5], in test [6] and in test [7] was inactive.
In the case of `CCOC(=O)N1CCN(CCCCCNc2cc(C)nc(/N=C(\N)Nc3ccc(Cl)cc3)n2)CC1`, the growth inhibition in test [1] is 0%; in test [3], 101% (active). Besides, the inhibition in test [2] was -1%. Moreover, the outcome in test [4], in test [5], in test [6] and in test [7] was inactive.
`Cc1ccc(Cc2cccc3nc(N)nc(N)c23)cc1`: the growth inhibition was 0% in test [1] and 92% (active) in test [3]. Moreover, in test [2], the inhibition is -2%. Further, the result in test [4], in test [5], in test [6] and in test [7] was inactive.
Take `CCc1cc(COc2ccc(CNCCC(C)C)cc2I)c(OCc2ccccc2)c(COc2ccc(CNCCC(C)C)cc2I)c1`: the growth inhibition in test [1] was 15%; in test [3], 89% (active). For the same molecule, the inhibition in test [2] is 0%. Besides, the outcome in test [4], in test [5], in test [6] and in test [7] was inactive.
As for `COc1ccc(OC)c(Cc2c(C)nc3nc(N)nc(N)c3c2C)c1`, the growth inhibition in test [1] was 0%; in test [3], 90% (active). The inhibition in test [2] was -2%. The outcome in test [4], in test [5], in test [6] and in test [7] was inactive.
For `CCOc1cc(Cc2cnc(N)nc2N)ccc1OC`, the figures for the growth inhibition in test [1] and in test [3] were -4% and 88% (active), respectively. Moreover, the inhibition in test [2] is -1%. Moreover, the outcome in test [4], in test [5], in test [6] and in test [7] was inactive.
As to `C=CCOc1ccc(Cc2cnc(N)nc2N)cc1CCC`, the figures for the growth inhibition in test [1] and in test [3] were -1% and 93% (active), respectively. In addition, the inhibition in test [2] is -1%. In addition, the result in test [4], in test [5], in test [6] and in test [7] was inactive.
As for `Nc1nc(N)c2c3c(ccc2n1)NCCC3`, the values for the growth inhibition in test [1] and in test [3] were -10% and 97% (active), respectively. The inhibition in test [2] is -3%. Besides, the outcome in test [4], in test [5], in test [6] and in test [7] was inactive.
Take `COc1cc(Cc2cnc(N)nc2N)cc(OCCCC#N)c1OC`: the growth inhibition was -1% in test [1] and 86% (active) in test [3]. Besides, the inhibition in test [2] is -3%. In addition, the outcome in test [4], in test [5], in test [6] and in test [7] was inactive.
With `Nc1nc(N)c2c(ccc3c2ccn3Cc2ccc3c(c2)OCO3)n1`, the values for the growth inhibition in test [1] and in test [3] were 95% (active) and 100% (active), respectively. In addition, in test [2], the inhibition is -3%. Further, the outcome in test [4], in test [5], in test [6] and in test [7] was inactive.
For the molecule `Cc1ccccc1OCCCc1c(C)nc(N)nc1N`, the growth inhibition is 1% in test [1] and 97% (active) in test [3]. The inhibition in test [2] is -3%. The result in test [4], in test [5], in test [6] and in test [7] was inactive.
For the molecule `CC(=NNc1nc2ccccc2s1)c1ccccn1`, the growth inhibition in test [1] was 47%; in test [3], 88% (active). For the same molecule, in test [2], the inhibition was -2%. For the same molecule, the result in test [4], in test [5], in test [6] and in test [7] was inactive.
Regarding `COc1ccc(Cc2cnc3nc(N)nc(N)c3c2C)cc1OC`, the growth inhibition in test [1] was 97% (active); in test [3], 93% (active). The inhibition in test [2] is -5%. In addition, the result in test [4], in test [5], in test [6] and in test [7] was inactive.
On to `CC(C)CNc1nc(N)nc2ccc3c(ccn3CC(C)C)c12`, for which the growth inhibition is 51% (active) in test [1] and 99% (active) in test [3]. Moreover, the inhibition in test [2] is -7%. The result in test [4], in test [5], in test [6] and in test [7] was inactive.
On to `Cc1cc(=O)c(-c2ccc(OCc3ccc(Cl)cc3)cc2)c(C)[nH]1`, for which the growth inhibition in test [1] was 76% (active); in test [3] it was 93% (active). Besides, the inhibition in test [2] was -1%. For the same molecule, the outcome in test [4], in test [5], in test [6] and in test [7] was inactive.
`COc1ccc(OC)c(CC2c3ccc(Br)c(O)c3CCN2C)c1` (stereo not drawn): the growth inhibition was 97% (active) in test [1] and 98% (active) in test [3]. Moreover, the inhibition in test [2] is -7%. The outcome in test [4], in test [5], in test [6] and in test [7] was inactive.
Consider `CCCCN(CCCC)CCCN(CCCN(CCCC)CCCC)c1cc(C)nc(Nc2ccc(Cl)cc2)n1`, for which the growth inhibition in test [1] was 99% (active); in test [3], 101% (active). In addition, the inhibition in test [2] was 0%. In addition, the outcome in test [4], in test [5], in test [6] and in test [7] was inactive.
With `COc1ccc(C2c3ccccc3-c3nc(N)nc(N)c3C2C)cc1` (stereo not drawn), the growth inhibition in test [1] is 0%; in test [3], 97% (active). Besides, in test [2], the inhibition is 3%. The outcome in test [4], in test [5], in test [6] and in test [7] was inactive.
On to `COc1cc(Cc2cnc(N)nc2N)cc(OCCCCc2ccc([N+](=O)[O-])cc2)c1OC`, for which the growth inhibition in test [1] was 4%; in test [3] it was 88% (active). The inhibition in test [2] is -10%. The result in test [4], in test [5], in test [6] and in test [7] was inactive.
Take `Cc1[nH]c(C)c(-c2ccc(Oc3ccccc3)cc2)c(=O)c1Br`: the growth inhibition in test [1] is 97% (active); in test [3], 96% (active). The inhibition in test [2] was 1%. The outcome in test [4], in test [5], in test [6] and in test [7] was inactive.
With `Nc1ncc(-c2ccc(Br)cc2)c(N)n1`, the growth inhibition in test [1] was 0%; in test [3], 89% (active). In addition, in test [2], the inhibition is 0%. Further, the result in test [4], in test [5], in test [6] and in test [7] was inactive.
Consider `c1ccc(CN2CCN(CCCCNc3c4ccccc4nc4ccccc34)CC2)cc1`, for which the figures for the growth inhibition in test [1] and in test [3] were 101% (active) and 102% (active), respectively. Also, the inhibition in test [2] is -6%. The result in test [4], in test [5], in test [6] and in test [7] was inactive.
